The source of these data is PubChem BioAssay (EPA / NIEHS).

“And” between values parts separate entries of the source, which are not always exact repeats. Equal entries are not always repeated. Records with an inconclusive call do not appear. The source holds several records for some structures; these can differ, active in one and inactive in another. The source made the active and inactive calls. How the source made its calls, unless noted: active means hit-call score of the fitted dose curve at least 0.9, where 1 is the maximum; inconclusive means response in the unintended direction; inactive means score below 0.9.

One may read the AC50 as the concentration at which the activity in the assay is half-maximal.

Test [1] is described as follows: STM_H9_OrnithineISnorm_perc: Stemina devTOX quickPredict H9 human embryonic stem cell (hESC)-based Assay for Ornithine (ORN) Metabolite Biomarker, Normalized (AID 2283712; active means hit-call score of the fitted dose curve at least 0.9, where 1 is the maximum; inactive means score below 0.9;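 further: ornithine released into spent medium during last day measured by mass spectrometry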). The procedure, abridged:
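Cells: undifferentiated H9 hESC. Dosing: 72 h, media replaced every 24 h. Sample: final 24-h conditioned media, 40% acetonitrile. Read: UPLC-HRMS ornithine area vs 13C standard, % DMSO control.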

The nature of test [2]: STM_H9_OrnCyssISnorm_ratio: Stemina devTOX quickPredict H9 human embryonic stem cell (hESC)-based Assay for Ornithine (ORN):Cystine (CYSS) Ratio (AID 2283714). The procedure, abridged:
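Undifferentiated H9 hESCs were exposed to compound for 72h with media and chemical replaced every 24h. Final 24-h conditioned media were deproteinized and analysed by UPLC-HRMS. ORN and CYSS peak areas were normalized to C13 internal standards and the ratio taken versus 0.1% DMSO.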

A short description of test [3]: CEETOX_H295R_MTT_cell_viability: Viability Assessment in the CeeTox HT-H295R MTT Assay (AID 2283718; active means hit-call score of the fitted dose curve at least 0.9, where 1 is the maximum; inactive means score below 0.9). The procedure, abridged: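 H295R cells prestimulated 48 h with 10 uM forskolin, then exposed 48 h to test chemical (0.1% DMSO final). Viability by MTT (0.5 mg/ml, 4 h, 37 C), absorbance 570/650 nm; percent change versus DMSO, bidirectional fit.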
Test [4] can be described thus: Tanguay_ZF_120hpf_ActivityScore_legacy: (Legacy) Oregon State University Tanguay Lab 120 Hour Post-fertilization zebrafish Assay Score for Activity (AID 2283742).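 On AC50: static exposure from 6 hpf until 120 hpf at 28 °C.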 Put shortly: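 Tropical 5D wild-type zebrafish embryos, dechorionated with pronase at 4 hpf, were exposed singly from 6 hpf to 120 hpf statically at 28C in 0.64% DMSO. Malformations and mortality were scored as binary by brightfield, with the activity score combining 18 morphology components.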

Test [5] has as its system Thyroperoxidase (TPO), gene 445522. The experiment in a line: CCTE_Simmons_GUA_TPO: CCTE's Guaiacol Assay for Thyroperoxidase (TPO) Inhibition, Simmons Lab (AID 2283750). The procedure, abridged: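 Porcine thyroid microsomes (25 ug) in 200mM potassium phosphate, preincubated 30 s at 37C with compound (8 concentrations, 5 nM–87.5 uM) and 35mM guaiacol; 1mM H2O2 starts reaction. Absorbance change at 450nm over first 80 s; loss of signal versus DMSO, three replicates.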

A short description of test [6]: ArunA_CellTiter_hNC: Viability Assessment in the ArunA Biomedical's Oris Neural Crest (hNC) Cell Migration Assay (AID 2283752). The procedure, abridged:
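Viability of embryonic neural crest stem cells from the H9 line is scored 72 h after dosing, with DMSO as negative control and baseline. A drop in CellTiter Aqueous One signal indicates cytotoxicity.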

Test [7] is described as follows: ArunA_Migration_hNP: ArunA Biomedical's Oris Neuroprogenitor (hNP) Cell Migration Assay (AID 2283754). Put shortly: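 Human H9-derived hNP1 neuroprogenitors on Matrigel with LIF/bFGF, plated around seeding stoppers for 16 h at 37C; stoppers removed at start of 72 h chemical exposure. Calcein-AM staining, fluorescence 494/517 nm in detection zone; loss-of-signal vs DMSO; cytochalasin D control.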

Test [8] is described as follows: ArunA_Migration_hNC: ArunA Biomedical's Oris Neural Crest (hNC) Cell Migration Assay (AID 2283755). The procedure, abridged: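 Human H9-derived neural crest stem cells, 60,000/well on Matrigel, 16 h at 37C, then 72 h chemical exposure after seeding-stopper removal. Migration into detection zone read as calcein-AM fluorescence (ex494/em517), relative to DMSO.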
Test [9] in a line: ArunA_CellTiter_hNP: Viability Assessment in the ArunA Biomedical's Oris Neural Crest (hNC) Cell Migration Assay (AID 2283753). As to the method: ArunA_CellTiter_hNP is a cell-based, single-readout assay that uses human H9-derived neuroprogenitor stem cells (hNP1).Measurements were taken 72 hours after chemical dosing in a 96-well plate.ArunA_CellTiter_hNP is an assay component measured from the ArunA_CellTiter_hNP assay. It is designed to make measurements of viability, a form of viability reporter, as detected with fluorescence intensity signals by HCS Fluorescent Imaging technology. Data from the assay component ArunA_CellTiter_hNP was analyzed at the endpoint, ArunA_CellTiter_hNP, in the positive analysis fitting direction relative to DMSO as the negative control and baseline of activity. Using a type of viability reporter, loss-of-signal activity can be used to understand the viability. To generalize the intended target to other relatable targets, this assay endpoint is annotated to the cell cycle intended target family, where the subfamily is cytotoxicity.
To assess the hNP and hNC migration and cell titer endpoints, 60,000 cells per well were plated onto Matrigel in basal growth medium with LIF and bFGF in a 96-well plate format. Plates were incubated for 16 h at 37C followed by a 72 h exposure to chemical in the test medium. For the migration endpoints, cells were seeded and incubated in presence of 'seeding stoppers' to prevent cell migration and growth into the detection zone. At the beginning of chemical exposure, stoppers were removed, and growth medium was replaced with test medium. In the case of the stopper control wells, stoppers remained in place following replacement of growth medium with test medium. […] Cell viability in the detection zone was quantitated using a Flexstation3 microplate reader (ex494 nm/em 517 nm). Corresponding cell titer endpoints were assessed for the hNP and hNC cells using the Promega CellTiter Aqueous One Solution Cell Proliferation Assay (Cat no. G3581; CellTiter 96). Finally, to gain insight into the mechanisms by which cells migrate into the detection zone, Ki-67 expression was quantified for 10 additional chemicals in the hNP and hNC systems. […]

The nature of test [10]: ArunA_NOG_NucleusCount: ArunA Biomedical's Neurite Outgrowth (NOG) Assay for Nucleus Count (AID 2283756). The procedure, abridged:
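Human H9-derived differentiated neurons were exposed for 48 h right after seeding. Hoechst-stained nuclei gated by size and intensity were counted by automated high-content imaging as viable neurons. Loss of signal vs DMSO.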

Take `Cc1ccc(N)c(N)c1`: the AC50 in test [1] was 18.9 µM (active); in [2] it was 22.7 µM (active). Also, the compound was classed as inactive in test [3] and in [4].
Regarding `CCCCCOC(=O)c1ccccc1C(=O)OCCCCC`, the result in [1], in [3] and in test [4] was inactive. Further, in [2], the concentration at half-maximal activity (AC50) was 21.9 µM (active).
For `Cn1cc(-c2ccccc2)c(=O)c(-c2cccc(C(F)(F)F)c2)c1`, the AC50 in [1] is 0.0803 µM (active). Also, the outcome in test [2], in test [3] and in [4] was inactive.
Take `Nc1ccc(Oc2ccc(N)cc2)cc1`: the figures for the AC50 in test [1], in test [2] and in [5] were 59.5 µM (active), 50.2 µM (active) and 0.366 µM (active), respectively. Also, the compound was called inactive in test [3] and in test [4].
With `O=P(OCCCl)(OCCCl)OCCCl`, the result in test [1], in test [3], in test [4], in [6], in test [7] and in test [8] was inactive.
Regarding `COc1cc(C=O)cc2c1[C@H](COC(N)=O)[C@]1(OC(C)=O)ON2C[C@H]2[C@@H]1N2C(C)=O`, the AC50 in test [1] was 0.00101 µM (active); in test [2], 0.000797 µM (active); in [4] it was 23.4 µM (active).
For `CC(C)(C)C(O)(CCc1ccc(Cl)cc1)Cn1cncn1` (stereo unspecified), the AC50 is 79.1 µM (active) in test [1] and 45 µM (active) in [2]. The compound was called inactive in test [3] and in test [4].
Consider `CCC[CH2][Sn]([Cl])([CH2]CCC)[CH2]CCC`, for which the values for the AC50 in [1], in test [2] and in [4] were 0.519 µM (active), 0.497 µM (active) and 0.317 µM (active), respectively.
Turning to `CC(C)COC(=O)c1ccccc1C(=O)OCC(C)C`, the AC50 in [1] is 76.1 µM (active); in test [2], 35.3 µM (active). Moreover, the compound was called inactive in test [3] and in test [4].
Take `CO[C@@H]1[C@H](OC(=O)NC(=O)CCl)CC[C@]2(CO2)[C@H]1[C@@]1(C)O[C@@H]1CC=C(C)C`: the concentration at half-maximal activity (AC50) in [1] was 0.0844 µM (active); in test [2], 0.0656 µM (active); in [6] it was 1.63 nM (active) and 120 nM (active); in test [9] it was 0.00608 µM (active); in [8], 22.8 nM (active) and 5 µM (active). Also, the compound was classed as inactive in [4], in test [9], in [7] and in [10].
